Most compounds without a hit are left out; they make up all but 1.9% or so of the library.
BCLXL inh: Bcl-xL (human) inhibition; actives 0.7% (n = 320,000); GST-Bcl-xL / FITC-Bim BH3 peptide fluorescence polarization; Q07817; AID 2129; inhibition, % at 10.9 µM;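 active = inhibition above the mean of all tested compounds plus 3 SD, cutoff set per campaign, cut at about 30% in these data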;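 also: inhibitors lower millipolarization by displacing the labeled peptide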
MEX-5 binding: C. elegans MEX-5 TCR-2 RNA binding activity; Q9XUB2; MEX-5/FITC-TCR2 RNA binding, fluorescence polarization; stronger effect = lower value; activity score (negative = inhibition of binding), % at 10 µM; actives 0.38% (n = 300,000); AID 1832;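 active = inhibition past about -25% in most replicates, and total fluorescence under double the plate's negative control median, limit read from the data; inconclusive = replicates evenly split on the limit, or fluorescence at least double controls; inactive = too little inhibition in most replicates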
Target sequence (Q9XUB2 whole entry, looked up): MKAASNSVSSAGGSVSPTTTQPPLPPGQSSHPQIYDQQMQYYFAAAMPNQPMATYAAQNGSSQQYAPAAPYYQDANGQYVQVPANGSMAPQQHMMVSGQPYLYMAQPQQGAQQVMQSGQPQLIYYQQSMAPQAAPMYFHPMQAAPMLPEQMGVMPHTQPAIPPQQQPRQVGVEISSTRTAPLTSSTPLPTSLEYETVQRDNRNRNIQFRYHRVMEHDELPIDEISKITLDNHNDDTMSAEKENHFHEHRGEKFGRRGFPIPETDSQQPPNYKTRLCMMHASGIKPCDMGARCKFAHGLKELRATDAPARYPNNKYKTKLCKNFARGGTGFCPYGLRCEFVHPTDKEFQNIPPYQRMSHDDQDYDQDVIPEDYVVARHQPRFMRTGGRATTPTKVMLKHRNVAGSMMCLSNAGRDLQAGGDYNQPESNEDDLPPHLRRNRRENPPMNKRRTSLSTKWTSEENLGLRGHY
GLD-1 TGE inh: GLD-1-TGE RNA interaction inhibition (C. elegans). inhibition, % at 5.96 µM. Q17339. AID 2280. actives 0.44% (n = 320,000). purified GLD-1 + fluorescein TGE RNA, fluorescence polarization;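 active = percent inhibition above a per-plate cutoff, the plate mean of test compounds plus 3 SD, cut at about 30% in these data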
MCL1 BIM primary: inhibitors of human MCL1 binding to BIM-BH3 peptide; actives 0.68% (n = 320,000); inhibition, % at 10.9 µM; GST-MCL1 / FITC-Bim-BH3 fluorescence polarization; Q07820;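 active = inhibition above the mean inhibition of all tested compounds plus 3 SD, set per campaign, cut at about 40% in these data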;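 also: higher means more loss of mP so more displacement of Bim peptide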
Yeast superoxide: lowers age-related superoxide in aged yeast cells. S. cerevisiae aged cells, superoxide DHE fluorescence; stronger effect = lower value. superoxide response (% of plate mean), % at 10 µM. actives 0.18% (n = 330,000). AID 2690;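 active = superoxide response under a set limit, about three screen SD below normal, cut at about 65% in these data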;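 also: yeast aged for seven days with compound at 30 °C before DHE staining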
LANA-H2A inh: blocks KSHV LANA binding to histone H2A/H2B; Q9QR71; actives 0.6% (n = 320,000); inhibition, % (concentration not given with the values); cell-free LANA-H2A/H2B peptide, fluorescence polarization; in the data active = inhibition mostly above about 10%, no sharp cut-off; inactive = mostly below about 6.7%
Hits are given with their value; i = inactive; ? = inconclusive; nt = not tested or not shown; + = active, no number; ! = not active in a repeat.

SMILES | BCLXL inh | MEX-5 binding | GLD-1 TGE inh | MCL1 BIM primary | Yeast superoxide | LANA-H2A inh
CCCCCN1C=CC=C/C1=C\C=C(C#N)C#N | i | -37.0 | i | i | i | i
C=CCOC1=CS(=O)(=O)N(Cc2ccc(Br)cc2)c2ccc(Br)cc21 | nt | nt | nt | nt | i | nt
CCOC(=O)[C@H]1[C@H]2COc3ccc(OC)cc3[C@@H]2N2C(=O)c3cc(F)c(F)cc3NC(=O)[C@@]12C | i | nt | i | i | nt | i
O=C(NCc1ccccn1)c1ccc(NS(=O)(=O)c2cccc(Cl)c2)cc1 | nt | i | nt | nt | i | 38
Cn1cc(/C=C2\SC(=S)N(NC(=O)c3ccccc3Cl)C2=O)c2ccccc21 | 35 | nt | i | i | i | i
CC(=O)NS(=O)(=O)c1ccc2sc(C)nc2c1 | i | i | i | i | i | i
O=C(CN1C(=O)NC2(CCCCCC2)C1=O)NCCc1ccccc1 | i | nt | i | i | i | 186
Cc1ccc(S(=O)(=O)N2CC=C(c3c(C)n(C)c4ccccc34)CC2)cc1 | i | i | i | i | i | i
CC[n+]1c(/C=C/c2ccc(N(C)C)cc2)ccc2ccccc21 | i | -27 | i | i | i | i
Nc1nnc(SCCCOc2ccc(F)cc2)s1 | i | i | i | i | i | 25
CC(C)(C)c1nnc(SCC(=O)Nc2ccc(N3CCCCC3)cc2)n1N | i | nt | i | i | i | +
CC(NC(=O)CNC(=O)c1sc2ccccc2c1Cl)c1cccnc1 (stereo unspecified) | i | i | i | i | i | 21.9
C/C(=C\c1ccccc1F)C1Nc2cccc3cccc(c23)N1 | 30.8 | nt | i | i | i | i
O=[N+]([O-])c1ccc(C2Nc3cccc4cccc(c34)N2)cc1 | i | i | i | i | i | i
CCCCCCNC(=O)C(C#N)c1nc2ccccc2nc1N1CCCC1 (stereo unspecified) | i | ? | i | i | i | 155
O=C(OC[C@H]1O[C@@H](OC(=O)c2cc(O)c(O)c(OC(=O)c3cc(O)c(O)c(O)c3)c2)[C@H](OC(=O)c2cc(O)c(O)c(OC(=O)c3cc(O)c(O)c(O)c3)c2)[C@@H](OC(=O)c2cc(O)c(O)c(OC(=O)c3cc(O)c(O)c(O)c3)c2)[C@@H]1OC(=O)c1cc(O)c(O)c(OC(=O)c2cc(O)c(O)c(O)c2)c1)c1cc(O)c(O)c(OC(=O)c2cc(O)c(O)c(O)c2)c1 | 54.6 | nt | 90.3 | 75.7 | i | i
COc1ccc(-c2cc(=O)c3c(O)cc(O)cc3o2)cc1 | i | nt | i | i | i | i
CC(NCC(=O)Nc1ccccc1C(=O)NC1CC1)c1ccc(S(N)(=O)=O)cc1 (stereo unspecified) | i | nt | i | i | i | +
Cc1ccccc1N(C(=O)CCC(=O)Nc1ccccn1)C(C(=O)NC(C)C)c1ccc(F)cc1 (stereo unspecified) | i | i | i | i | i | i
Nc1nnc(-c2cccc(Cl)c2Cl)c(N)n1 | i | i | i | i | i | 11!
CCn1cc(C(=O)OCC(=O)c2cc(C)n(-c3ccccc3)c2C)c(=O)c2ccc(C)nc21 | i | i | i | i | i | i
CCC(C)(C)C1CCc2[nH]nc(C(=O)NCCNC(=O)OC(C)(C)C)c2C1 (stereo unspecified) | i | nt | i | i | i | i
CCC(Sc1nc(C)cc(C)n1)C(=O)Nc1nccs1 (stereo unspecified) | i | i | i | i | i | i
Cc1ccccc1Cn1cc(S(=O)(=O)c2ccc(C(C)C)cc2)c(=O)c2cc3c(cc21)OCO3 | i | i | i | i | i | i
Cc1oc2c(O)c(O)ccc2c(=O)c1-c1ccccc1 | i | i | i | i | i | i
SMILES | BCLXL inh | MEX-5 binding | GLD-1 TGE inh | MCL1 BIM primary | Yeast superoxide | LANA-H2A inh
Cc1n[nH]c(C)c1Sc1ccccc1N=Cc1cc(Cl)cc([N+](=O)[O-])c1O | i | -51 | i | i | i | i
CSc1ccc(C(=O)C2CCCN(C(=O)c3cccnc3SC)C2)cc1 (stereo unspecified) | i | i | i | i | i | i
Cc1ccc(C)c(OCCC(=O)OCC(=O)N2c3ccccc3NC(=O)C2(C)C)c1 | i | nt | i | i | i | 12
COc1ccc(C(=O)c2sc3nc(-c4ccccc4)ccc3c2N)cc1 | 52.3 | i | i | 39.9 | i | i
COC(=O)c1[nH]c(=O)c2ccccc2c1O | i | i | i | i | i | 23
CCn1c(/C=C/c2cccc([N+](=O)[O-])c2)nc2ccccc2c1=O | i | i | i | i | i | i
CCCN1C(=O)/C(=C/c2ccc(C)o2)SC1=Nc1ccc(OC)cc1 | i | -72 | i | i | i | i
CCOC(=O)c1cnc2ccccc2c1Nc1ccc2c(c1)OCCO2 | i | i | i | i | i | 16
O=C(COc1cccc(C(F)(F)F)c1)NCC(c1cccs1)N1CCOCC1 (stereo unspecified) | i | nt | i | i | i | i
O=C1CCNc2c(Cl)cc(Cl)cc21 | 32 | i | i | i | i | i
COc1cccc(C(=O)NC2CC3CCCC(C2)N3CC(=O)Nc2ccc(N(C)C)cc2)c1 (stereo unspecified) | i | i | i | i | i | 27
Cn1ncc(C#N)c1NC(=O)C1CC(c2ccccc2Cl)=NO1 (stereo unspecified) | i | i | i | i | 44 | i
O=C(NNC(=O)c1cc(Cl)ccc1[N+](=O)[O-])c1csc(N2CCOCC2)n1 | i | -31.1 | i | i | i | i
Cc1cccc([N+](=O)[O-])c1C(=O)O | i | nt | i | i | i | 19
Cc1ccc(S(=O)(=O)N(C)C[C@@H]2Oc3ccc(NC(=O)Cn4cnnn4)cc3C(=O)N([C@@H](C)CO)C[C@H]2C)cc1 | nt | nt | i | nt | i | i
CCCCC1CCC(C(=O)Nc2ccc(N3CCOCC3)cc2N2CCOCC2)CC1 (stereo unspecified) | i | nt | i | i | i | nt
O=c1c2ccccc2c(C=Nc2ccccc2O)c(O)n1-c1nccs1 | 36.7 | i | i | i | i | i
CC(=O)c1c(-c2ccccc2)c2cc(Cl)ccc2n(C)c1=O | i | i | i | i | i | i
CN1/C(=C\C=C2/C(=O)Oc3ccccc3C2=O)C(C)(C)c2ccccc21 | 46.7 | i | i | i | i | i
Cc1ccc(/C=C2/Sc3ccc(C(=O)N4CCN(c5ccccn5)CC4)cc3NC2=O)cc1 | i | -61 | i | i | i | i
Cc1ncc(CO)c(/C=N/NC(=O)c2ccc(Br)cc2)c1O | i | i | i | i | i | i
CCCc1cc(CNC(=O)C2CCC(=O)N(Cc3ccccc3OC)C2)on1 (stereo unspecified) | i | i | i | i | i | i
COc1ccccc1N1C(=O)[C@@H]2C(C(=O)CN3C(=O)c4ccccc4C3=O)=NN[C@@H]2C1=O | i | nt | i | i | i | 31.9
O=C(N/N=C1\CCCc2c1[nH]c1ccc(Cl)cc21)c1ccncc1 | i | i | i | i | i | 44
N/C(=N\OC(=O)c1ccc2ccccc2c1)c1ccccc1Cl | i | i | i | i | i | i
COc1ccc(-c2cc(C(F)(F)F)nc(SCCC(=O)NCc3ccccc3)n2)cc1 | i | i | i | i | i | 32
CCOc1ccc(-c2cn(-c3ccc(OC)cc3)c(SC)n2)cc1 | i | i | i | i | i | i

Screens as filed in PubChem.
